# According to ChEMBL document CHEMBL3988442, “University of Dundee, Small-Polar-MMV Screening Library” (2021):
# Where “and” joins values, the source holds several entries; their conditions need not be identical. Equal entries are not always repeated. For part of these data: Entries with a potency or affinity are not part of this list.
# Assays:
# [1] = target: T1, Methionyl-tRNA synthetase, putative (Leishmania donovani (strain BPK282A1)) (UniProt E9BF75); test: Leishmania donovani Methionine tRNA synthetase (LdMetRS):v7. Dose response assay; assay type: functional; design: conc 80 nM, time 150 minutes
# T1 sequence (whole entry): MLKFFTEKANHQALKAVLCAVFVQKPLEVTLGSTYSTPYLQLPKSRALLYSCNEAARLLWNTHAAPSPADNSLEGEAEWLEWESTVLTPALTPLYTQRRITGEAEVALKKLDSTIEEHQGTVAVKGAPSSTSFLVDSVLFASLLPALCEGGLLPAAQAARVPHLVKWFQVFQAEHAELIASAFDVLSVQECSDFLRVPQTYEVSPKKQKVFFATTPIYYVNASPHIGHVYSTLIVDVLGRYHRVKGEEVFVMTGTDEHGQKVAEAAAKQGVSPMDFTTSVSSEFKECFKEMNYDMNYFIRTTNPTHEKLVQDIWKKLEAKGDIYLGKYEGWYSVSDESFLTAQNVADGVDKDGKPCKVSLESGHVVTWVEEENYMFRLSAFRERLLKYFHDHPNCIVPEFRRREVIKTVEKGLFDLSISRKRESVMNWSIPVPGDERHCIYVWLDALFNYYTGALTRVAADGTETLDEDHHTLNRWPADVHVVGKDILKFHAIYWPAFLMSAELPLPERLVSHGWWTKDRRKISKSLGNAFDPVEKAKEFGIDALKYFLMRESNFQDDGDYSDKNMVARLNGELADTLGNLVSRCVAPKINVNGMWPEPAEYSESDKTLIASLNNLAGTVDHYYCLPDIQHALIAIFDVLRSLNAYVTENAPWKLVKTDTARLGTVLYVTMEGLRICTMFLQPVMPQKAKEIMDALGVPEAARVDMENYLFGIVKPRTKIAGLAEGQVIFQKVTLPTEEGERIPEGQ
# [2] = target: Protein translocase subunit SecA (Escherichia coli (strain K12)) (UniProt P10408); test: Assay to Identify E. coli SecA ATPase Inhibitors; assay type: functional; design: scale not given: direction of the effect not stated beside the values; conditions: 30 µM
# Protein translocase subunit SecA (Escherichia coli (strain K12)), sequence (P10408 whole entry): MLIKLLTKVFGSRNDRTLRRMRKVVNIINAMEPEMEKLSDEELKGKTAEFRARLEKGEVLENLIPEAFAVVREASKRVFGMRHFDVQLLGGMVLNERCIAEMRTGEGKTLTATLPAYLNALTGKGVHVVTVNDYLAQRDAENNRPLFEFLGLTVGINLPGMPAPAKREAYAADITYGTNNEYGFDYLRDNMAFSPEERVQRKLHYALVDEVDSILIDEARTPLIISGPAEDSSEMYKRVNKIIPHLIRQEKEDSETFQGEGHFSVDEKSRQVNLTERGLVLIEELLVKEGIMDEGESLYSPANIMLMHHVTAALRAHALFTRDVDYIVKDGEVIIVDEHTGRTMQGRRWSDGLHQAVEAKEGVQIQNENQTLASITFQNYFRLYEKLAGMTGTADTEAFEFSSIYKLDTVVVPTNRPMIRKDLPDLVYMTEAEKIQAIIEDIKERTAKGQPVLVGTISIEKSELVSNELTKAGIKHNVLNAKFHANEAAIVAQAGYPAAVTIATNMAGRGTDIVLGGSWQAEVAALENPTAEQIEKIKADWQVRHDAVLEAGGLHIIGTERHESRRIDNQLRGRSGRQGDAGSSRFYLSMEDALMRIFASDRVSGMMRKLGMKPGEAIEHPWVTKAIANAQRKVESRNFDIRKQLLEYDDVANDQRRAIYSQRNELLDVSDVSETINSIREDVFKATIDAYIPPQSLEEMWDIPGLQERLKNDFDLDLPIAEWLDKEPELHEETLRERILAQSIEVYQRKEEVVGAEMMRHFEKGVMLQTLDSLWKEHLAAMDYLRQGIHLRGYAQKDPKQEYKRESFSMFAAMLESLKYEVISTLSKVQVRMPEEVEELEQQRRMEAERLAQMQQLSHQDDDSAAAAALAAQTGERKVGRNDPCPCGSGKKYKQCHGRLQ
# [3] = target: T2, Ubiquitin-activating enzyme e1, putative (Leishmania donovani (strain BPK282A1)) (UniProt E9BSI1); test: Leishmania donovani Ubiquitin Activating Enzyme (LdE1); assay type: functional; design: scale not given: direction of the effect not stated beside the values; conditions: 30 µM
# T2 sequence (whole entry): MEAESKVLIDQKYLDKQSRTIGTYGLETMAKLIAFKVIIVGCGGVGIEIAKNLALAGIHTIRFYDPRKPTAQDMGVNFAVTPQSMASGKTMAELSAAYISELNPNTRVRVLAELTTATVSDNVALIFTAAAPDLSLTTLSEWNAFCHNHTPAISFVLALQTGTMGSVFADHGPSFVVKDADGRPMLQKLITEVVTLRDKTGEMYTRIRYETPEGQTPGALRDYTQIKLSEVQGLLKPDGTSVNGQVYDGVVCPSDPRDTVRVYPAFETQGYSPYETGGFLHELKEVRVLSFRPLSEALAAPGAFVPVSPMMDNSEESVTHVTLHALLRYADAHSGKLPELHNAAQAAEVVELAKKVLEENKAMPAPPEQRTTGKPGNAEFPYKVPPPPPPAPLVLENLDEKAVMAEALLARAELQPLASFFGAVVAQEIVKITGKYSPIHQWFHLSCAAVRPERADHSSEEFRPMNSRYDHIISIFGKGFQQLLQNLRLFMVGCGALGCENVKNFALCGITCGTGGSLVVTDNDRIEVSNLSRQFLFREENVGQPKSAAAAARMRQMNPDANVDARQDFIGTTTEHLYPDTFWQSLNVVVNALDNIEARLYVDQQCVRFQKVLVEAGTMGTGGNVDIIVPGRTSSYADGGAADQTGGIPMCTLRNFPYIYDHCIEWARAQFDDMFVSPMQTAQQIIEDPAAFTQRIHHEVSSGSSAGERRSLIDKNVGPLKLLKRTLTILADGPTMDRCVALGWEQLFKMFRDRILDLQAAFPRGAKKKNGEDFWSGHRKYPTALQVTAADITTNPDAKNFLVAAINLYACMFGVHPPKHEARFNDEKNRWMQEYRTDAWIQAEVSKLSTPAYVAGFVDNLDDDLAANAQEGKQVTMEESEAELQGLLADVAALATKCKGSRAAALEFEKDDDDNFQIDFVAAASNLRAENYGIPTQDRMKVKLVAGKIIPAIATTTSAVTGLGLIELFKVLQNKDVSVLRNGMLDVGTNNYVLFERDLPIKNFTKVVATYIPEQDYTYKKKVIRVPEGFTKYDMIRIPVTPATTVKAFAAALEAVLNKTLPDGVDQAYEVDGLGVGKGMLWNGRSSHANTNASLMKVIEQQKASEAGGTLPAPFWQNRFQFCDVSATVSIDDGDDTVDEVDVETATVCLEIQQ
# [4] = target: T3, Aspartate--tRNA(Asp/Asn) ligase (Mycobacterium tuberculosis (strain ATCC 25618 / H37Rv)) (UniProt P9WFW3); test: Assay for Asp RNA synthetase-1 from Mycobacterium tuberculosis; assay type: functional; design: scale not given: direction of the effect not stated beside the values; conditions: 30 µM; further: in the data most compounds retested in dose-response had high values
# T3 sequence (whole entry): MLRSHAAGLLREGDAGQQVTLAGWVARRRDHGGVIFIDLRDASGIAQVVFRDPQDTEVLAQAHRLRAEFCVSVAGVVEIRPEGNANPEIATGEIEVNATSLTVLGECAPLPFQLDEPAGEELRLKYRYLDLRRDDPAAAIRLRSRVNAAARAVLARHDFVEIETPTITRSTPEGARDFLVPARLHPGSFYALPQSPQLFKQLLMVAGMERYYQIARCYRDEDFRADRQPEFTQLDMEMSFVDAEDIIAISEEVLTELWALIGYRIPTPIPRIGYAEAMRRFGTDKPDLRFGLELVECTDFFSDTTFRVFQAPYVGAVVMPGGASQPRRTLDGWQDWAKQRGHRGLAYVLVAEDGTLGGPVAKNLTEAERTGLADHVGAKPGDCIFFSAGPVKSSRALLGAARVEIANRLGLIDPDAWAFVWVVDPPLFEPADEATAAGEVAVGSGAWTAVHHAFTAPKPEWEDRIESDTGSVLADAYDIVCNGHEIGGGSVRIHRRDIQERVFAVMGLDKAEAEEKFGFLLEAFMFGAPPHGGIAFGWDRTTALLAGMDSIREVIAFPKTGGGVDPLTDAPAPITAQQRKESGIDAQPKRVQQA
# [5] = target: AMP-activated protein kinase, AMPK (Homo sapiens) (UniProt P54646+O43741+P54619+Q9UGJ0+Q9Y478+Q13131+Q9UGI9); test: AMP-dependent Kinase enzyme assay. An in vitro enzyme assay that detects ADP turnover that is directly proportional to AMPK activity. This uses naive AMPK that is activated during the assay with MK-8722; assay type: functional; design: scale not given: direction of the effect not stated beside the values; conditions: 30 µM
# [6] = target: Sialic acid-binding Ig-like lectin 9 (Homo sapiens) (UniProt Q9Y336); test: Hs-Siglec9 ALPHAscreen SOP 20170721; design: scale not given: direction of the effect not stated beside the values; conditions: 10 µM
# Sialic acid-binding Ig-like lectin 9 (Homo sapiens), sequence (Q9Y336 whole entry): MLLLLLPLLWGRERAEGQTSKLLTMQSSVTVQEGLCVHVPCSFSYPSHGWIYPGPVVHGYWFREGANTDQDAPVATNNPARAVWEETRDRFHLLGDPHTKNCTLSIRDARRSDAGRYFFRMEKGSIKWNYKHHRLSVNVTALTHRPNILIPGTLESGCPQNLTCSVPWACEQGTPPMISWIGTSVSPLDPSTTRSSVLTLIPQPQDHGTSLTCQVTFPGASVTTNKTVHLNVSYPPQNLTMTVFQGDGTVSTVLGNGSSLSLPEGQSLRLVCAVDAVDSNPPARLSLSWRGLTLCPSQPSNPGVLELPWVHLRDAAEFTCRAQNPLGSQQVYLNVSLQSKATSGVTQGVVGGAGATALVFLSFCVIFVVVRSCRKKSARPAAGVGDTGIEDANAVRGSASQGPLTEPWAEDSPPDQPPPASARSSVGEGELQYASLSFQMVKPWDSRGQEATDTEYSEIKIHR
# [7] = test system: Trypanosoma cruzi; test: Trypanosoma cruzi phosphomannomutase and mannose-1-phosphate guanylyltransferase assay; assay type: functional; design: scale not given: direction of the effect not stated beside the values; conditions: 10 µM
# [8] = target: T4, Arginase-2, mitochondrial (Homo sapiens) (UniProt P78540); test: in vitro enzyme assay to detect the production of urea directly proportional to the activity of Arginase II; assay type: functional; design: scale not given: in the data most compounds retested in dose-response had high values; conditions: 33.3 µM
# T4 sequence (whole entry): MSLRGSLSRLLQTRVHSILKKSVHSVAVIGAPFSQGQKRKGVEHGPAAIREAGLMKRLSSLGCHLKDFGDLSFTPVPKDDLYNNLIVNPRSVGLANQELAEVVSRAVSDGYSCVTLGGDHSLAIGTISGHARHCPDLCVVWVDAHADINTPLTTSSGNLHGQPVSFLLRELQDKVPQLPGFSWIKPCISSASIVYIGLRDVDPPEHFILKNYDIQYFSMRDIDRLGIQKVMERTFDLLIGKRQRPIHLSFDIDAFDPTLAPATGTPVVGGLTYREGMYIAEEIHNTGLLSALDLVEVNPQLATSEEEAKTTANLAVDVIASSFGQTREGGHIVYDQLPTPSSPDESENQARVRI
# [9] = target: T5, Proteasome subunit beta (Trypanosoma cruzi) (UniProt O96673); test: Trypanosoma cruzi proteasome chymotrypsin-like activity (TcProtChymo) assay.; assay type: functional; design: scale not given: in the data most compounds retested in dose-response had high values; conditions: 9.37 µM
# T5 sequence (whole entry): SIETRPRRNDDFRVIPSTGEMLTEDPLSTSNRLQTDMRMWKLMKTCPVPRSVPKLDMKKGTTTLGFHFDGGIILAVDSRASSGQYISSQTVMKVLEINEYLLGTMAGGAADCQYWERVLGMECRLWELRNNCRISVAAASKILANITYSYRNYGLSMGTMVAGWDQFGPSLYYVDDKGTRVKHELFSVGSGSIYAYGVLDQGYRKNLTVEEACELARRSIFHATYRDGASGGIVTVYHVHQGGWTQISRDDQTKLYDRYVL
# [10] = test system: N/A; test: Trypanosoma cruzi proteasome luciferase counter-screen; assay type: functional; design: scale not given: direction of the effect not stated beside the values; conditions: 9.37 µM
# [11] = species: Homo sapiens; test: To identify inhibition of the IFN signalling (Jak-Stat) pathway via expression of an eGFP reporter gene under the control of an IFN-stimulated response element (ISRE) containing MxA promoter.; assay type: functional; design: scale not given: direction of the effect not stated beside the values; conditions: 30 µM
# [12] = target: Shiga toxin 2 (Escherichia coli O157:H7) (UniProt P09385+P09386); test: E. coli 0.157:H7 Shiga Toxin SOP - stx2 screening assay; assay type: functional; design: scale not given: direction of the effect not stated beside the values; conditions: 30 µM
# [13] = target: T6, Tyrosyl-tRNA synthetase, putative (Trypanosoma cruzi (strain CL Brener)) (UniProt Q4DSP6); test: Trypanosoma cruzi tyrosyl tRNA synthetase (TcYRS) _High Tyrosine SOP; assay type: functional; design: scale not given: in the data most compounds retested in dose-response had high values; conditions: 30 µM
# T6 sequence (whole entry): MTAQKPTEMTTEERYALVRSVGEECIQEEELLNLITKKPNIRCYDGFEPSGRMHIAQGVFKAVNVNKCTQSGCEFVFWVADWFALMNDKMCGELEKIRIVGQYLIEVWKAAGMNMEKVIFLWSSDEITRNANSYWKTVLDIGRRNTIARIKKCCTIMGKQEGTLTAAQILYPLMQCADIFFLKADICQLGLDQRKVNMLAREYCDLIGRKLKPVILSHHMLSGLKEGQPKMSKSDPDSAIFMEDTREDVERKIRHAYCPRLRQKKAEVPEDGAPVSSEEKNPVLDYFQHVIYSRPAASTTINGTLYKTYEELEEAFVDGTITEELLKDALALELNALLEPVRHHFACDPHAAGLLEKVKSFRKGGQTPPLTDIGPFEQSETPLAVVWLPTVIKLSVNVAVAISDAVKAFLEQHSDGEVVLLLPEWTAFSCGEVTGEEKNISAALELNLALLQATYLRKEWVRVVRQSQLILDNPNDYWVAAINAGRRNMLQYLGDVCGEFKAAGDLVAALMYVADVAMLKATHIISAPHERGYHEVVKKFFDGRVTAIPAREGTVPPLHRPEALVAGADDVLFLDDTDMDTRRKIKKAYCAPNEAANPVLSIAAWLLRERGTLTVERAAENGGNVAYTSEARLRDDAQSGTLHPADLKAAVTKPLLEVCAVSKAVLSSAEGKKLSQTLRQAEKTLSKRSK
# [14] = target: T6, Tyrosyl-tRNA synthetase, putative (Trypanosoma cruzi (strain CL Brener)); test: Trypanosoma cruzi tyrosyl tRNA synthetase (TcYRS) SOP; assay type: functional; design: scale not given: direction of the effect not stated beside the values; conditions: 30 µM
# [15] = target: Chromo domain-containing protein 1 (Saccharomyces cerevisiae (strain ATCC 204508 / S288c) (Baker's yeast)) (UniProt P32657); test: ScCHD-1 Enzyme Inhibition Assay; assay type: functional; design: scale not given: in the data most compounds retested in dose-response had high values; conditions: 30 µM
# Chromo domain-containing protein 1 (Saccharomyces cerevisiae (strain ATCC 204508 / S288c) (Baker's yeast)), sequence (P32657 whole entry, the tested form may be a part): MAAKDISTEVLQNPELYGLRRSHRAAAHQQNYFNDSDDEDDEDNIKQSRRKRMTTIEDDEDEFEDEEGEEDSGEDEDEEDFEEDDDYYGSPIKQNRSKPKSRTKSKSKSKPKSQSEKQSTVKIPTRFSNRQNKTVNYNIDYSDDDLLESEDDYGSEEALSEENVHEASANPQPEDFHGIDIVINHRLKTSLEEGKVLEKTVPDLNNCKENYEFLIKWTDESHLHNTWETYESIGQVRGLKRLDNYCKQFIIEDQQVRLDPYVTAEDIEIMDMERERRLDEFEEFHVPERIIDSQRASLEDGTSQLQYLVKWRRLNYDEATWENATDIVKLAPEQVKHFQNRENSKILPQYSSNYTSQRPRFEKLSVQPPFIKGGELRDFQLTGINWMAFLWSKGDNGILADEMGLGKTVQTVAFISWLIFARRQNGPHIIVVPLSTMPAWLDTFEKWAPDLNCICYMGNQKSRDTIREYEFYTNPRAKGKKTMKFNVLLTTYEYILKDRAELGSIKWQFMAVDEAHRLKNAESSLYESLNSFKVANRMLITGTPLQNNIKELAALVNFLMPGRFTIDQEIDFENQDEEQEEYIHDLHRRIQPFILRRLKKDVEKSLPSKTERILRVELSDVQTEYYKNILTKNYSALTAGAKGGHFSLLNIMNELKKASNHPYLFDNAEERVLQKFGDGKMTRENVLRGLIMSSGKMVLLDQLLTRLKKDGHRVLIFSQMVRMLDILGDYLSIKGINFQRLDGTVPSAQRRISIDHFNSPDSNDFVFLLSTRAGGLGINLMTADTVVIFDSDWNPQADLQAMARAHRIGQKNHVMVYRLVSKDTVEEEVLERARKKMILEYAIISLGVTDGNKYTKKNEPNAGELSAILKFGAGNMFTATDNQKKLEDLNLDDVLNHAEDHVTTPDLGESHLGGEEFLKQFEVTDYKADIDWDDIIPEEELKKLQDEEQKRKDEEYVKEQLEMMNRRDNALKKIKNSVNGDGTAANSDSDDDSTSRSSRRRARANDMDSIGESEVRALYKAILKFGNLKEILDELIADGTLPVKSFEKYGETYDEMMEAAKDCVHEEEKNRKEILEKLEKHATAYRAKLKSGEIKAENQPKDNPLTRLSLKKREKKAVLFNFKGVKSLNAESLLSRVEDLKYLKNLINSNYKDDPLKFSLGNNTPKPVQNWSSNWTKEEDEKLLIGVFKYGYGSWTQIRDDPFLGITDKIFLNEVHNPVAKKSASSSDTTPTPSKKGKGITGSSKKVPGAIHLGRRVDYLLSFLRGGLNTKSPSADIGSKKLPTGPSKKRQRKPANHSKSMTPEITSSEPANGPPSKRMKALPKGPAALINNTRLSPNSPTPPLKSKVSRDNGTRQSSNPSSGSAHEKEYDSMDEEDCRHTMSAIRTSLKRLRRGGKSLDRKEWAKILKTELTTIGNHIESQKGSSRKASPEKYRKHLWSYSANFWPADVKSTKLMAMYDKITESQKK
structure (smiles),measurement,setting,value
Cc1nc(N2CCN(C(=O)C(C)C)CC2)c2c3c(sc2n1)CC(C)CC3 (stereo not drawn),PXC50,[1]; MAX_EFFECT 28.46347607,< 4
same,PXC50,[1]; MAX_EFFECT 29.26208651,< 4
CC(Cn1cccn1)NCc1csc(-c2cccs2)n1 (stereo not drawn),Percent Effect,[2],-0.415%
same,Percent Effect,[3],5.41%
same,Percent Effect,[4],-4.5%
same,Percent Effect,[5],-7.34%
same,Percent Effect,[6],-3.93%
same,Percent Effect,[7],-4.81%
same,Percent Effect,[8],-0.802%
same,Percent Effect,[9],79.3% and 83.2% and 84%
same,Percent Effect,[10],52.8% and 51.5%
same,Percent Effect,[11],17.6%
same,Percent Effect,[12],21.1%
same,Percent Effect,[13],7.39%
same,Percent Effect,[14],13.6%
same,Percent Effect,[15],-4.55%
CO[C@@H]1CN(Cc2scnc2C)[C@@H]2CCCO[C@@H]21,Percent Effect,[2],-5.71%
same,Percent Effect,[3],2.7%
same,Percent Effect,[4],-1.4%
same,Percent Effect,[5],-6.24%
same,Percent Effect,[6],4.17%
same,Percent Effect,[7],2.25%
same,Percent Effect,[8],3.72%
same,Percent Effect,[9],82% and 78.2% and 80%
same,Percent Effect,[10],19.6% and 16.4%
same,Percent Effect,[11],-7.25%
same,Percent Effect,[12],8.62%
same,Percent Effect,[13],6.45%
same,Percent Effect,[14],8.64%
same,Percent Effect,[15],-1.19%
NCC(O)c1cc(Cl)cc(Cl)c1 (stereo not drawn),PXC50,[1]; MAX_EFFECT 9.287257019,< 3
same,PXC50,[1]; MAX_EFFECT 13.11787072,< 3
Clc1ccccc1Nc1ncnc(-n2cccc2)n1,PXC50,[1]; MAX_EFFECT 8.148148148,< 4
